Out of some 5,500 compounds screened, about 2,000 (36%) were called active. About 18% were inconclusive and are not listed. Rule as the data show it: active = normalized growth mostly below about 0.91 (no sharp cut-off); inconclusive = no clear call, values can overlap the other calls; inactive = mostly above about 0.92. Some of the results follow.
Test: chemical genetic growth profiling, strain panel (AID 1159580);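 also: tested at 20 µM; growth read once vehicle control cultures reached saturation at 30 °C; 1 = growth at the plate median or of vehicle wells; lower values mean less growth of the strain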
Details: S. cerevisiae deletion strains, growth OD
[1] = locus YAL040C, strain CLN3, stronger effect = lower value
[2] = locus YCL061C, strain MRC1 (second series), stronger effect = lower value
[3] = locus YER002W, strain NOP16, stronger effect = lower value
[4] = locus YMR263W, strain SAP30, stronger effect = lower value
[5] = locus YNL128W, strain TEP1, stronger effect = lower value
[6] = locus YNL175C, strain NOP13, stronger effect = lower value
[7] = locus YNL197C, strain WHI3, stronger effect = lower value
[8] = locus YNL224C, strain SQS1, stronger effect = lower value
[9] = locus YOR083W, strain WHI5 (second series), stronger effect = lower value

Measured: normalized growth

NCCC(=O)NCCc1cnc[nH]1
inactive: locus YAL013W, strain DEP1, stronger effect = lower value 1 | [1] 0.98 | [2] 0.997 | [3] 0.993 | locus YGR078C, strain PAC10, stronger effect = lower value 1.01 | [4] 1 | [5] 1.01 | [6] 0.966 | [7] 0.984 | [8] 0.998 | [9] 1 | locus YPL241C, strain CIN2, stronger effect = lower value 1.01

N=C(N)SCCc1cnc[nH]1
inactive: [1] 0.985 | [2] 0.988 | locus YDR363W, strain ESC2, stronger effect = lower value 1.01 | [3] 1.02 | locus YJR075W, strain HOC1, stronger effect = lower value 0.998 | [4] 0.979 | [5] 0.995 | locus YNL153C, strain GIM3, stronger effect = lower value 0.972 | [6] 0.992 | [7] 0.98 | [8] 0.991 | locus YNL322C, strain KRE1, stronger effect = lower value 0.979 | [9] 0.988 | locus YPL055C, strain LGE1, stronger effect = lower value 1

Reference: PubChem BioAssay AID1159580 (chemical genetic matrix, 2015)
